“And” between values parts separate entries of the source, which are not always exact repeats. Identical values can stand only once.
assay: viability loss with induced miR-34 in A549 – imaging, A549 dox-inducible miR-34, nuclei and caspase counts, primary screen (AID 1347080); conditions: A549 miR-34 inducible, Hoechst nuclei count, 48 h; measured here: total cells without miR-34 induction; also: test concentration not given here

SMILES	cell count
C[C@@H]1CN(CCCn2c3ccccc3c3ccccc32)C[C@H](C)N1	8340
Oc1c(I)cc(I)c2cccnc12	12200
O=C1C(O)=C(O)C(=O)C(O)=C1O	10800 and 13100
Oc1ccc(Cl)c2cccnc12	12000
CN1CCN(c2cc3c(cc2F)c(=O)c(C(=O)O)cn3-c2ccc(F)cc2)CC1	7860
CO/N=C1\CN(c2nc3c(cc2F)c(=O)c(C(=O)O)cn3C2CC2)CC1CN (stereo not drawn)	12600
OCc1ccccc1O	12400
O=C1OC(c2ccc(O)cc2)(c2ccc(O)cc2)c2ccccc21	13200
C=CCc1ccc(O)c(OC)c1	11600
NC(=O)c1ccc([N+](=O)[O-])cc1Cl	13200
C=Cc1c(C)c2cc3[nH]c(cc4nc(cc5nc(cc1[nH]2)C(C)=C5CCC(=O)O)C(CCC(=O)O)=C4C)c(C)c3C=C	8840
COc1ccc(CN(CCN(C)C)c2ncccn2)cc1	13800
CC(=O)Nc1ccc(S(=O)(=O)Nc2ccc([N+](=O)[O-])cc2)cc1	12500
CC(=O)OCC(COC(C)=O)OC(C)=O	12600
CCN(CC)CC1CCCCN1CC(=O)N1c2ccccc2C(=O)Nc2cccnc21 (stereo not drawn)	11000 and 9980
OCc1cccnc1	9800
COc1ccc(C2C(=O)c3ccccc3C2=O)cc1	12700
CC(=O)NO	12300
Cc1cc(C(C)(C)C)c(O)c(C(C)(C)C)c1	12300

SMILES	cell count
NC(=O)NC(=O)Cc1ccccc1	13400
CC1CCC(NC(=O)N(CCCl)N=O)CC1 (stereo not drawn)	11500
O=C(O)[C@@H]1[C@H]2C[C@H]3c4[nH]c5ccccc5c4CCN3C[C@@H]2CC[C@@H]1O	8080
O=C(CCBr)N1CCN(C(=O)CCBr)CC1	7310
CCOC(N)=O	12800
CC(C)NC[C@@H](O)COc1cccc2ccccc12	8520
CNCCCCOc1ccccc1Cc1ccccc1	7840 and 8050
COc1cc(C)c(Cc2cnc(N)nc2N)cc1OC	10000
CC[N+](C)(CC)CCOC(=O)C(O)(c1ccccc1)C1CCCCC1 (stereo not drawn)	9210
Nc1ccc(C(=O)O)cc1	12500
O=C(OCc1ccccc1)c1ccccc1	12500
CCCCCCc1ccc(O)cc1O	12200
CO[C@@]1(NC(=O)C(C(=O)O)c2ccc(O)cc2)C(=O)N2C(C(=O)O)=C(CSc3nnnn3C)CO[C@@H]21 (stereo partly drawn)	13300
CCCCCC(C)N (stereo not drawn)	12400
NC(=O)c1ccccc1O	12800
C=C[C@@]1(C)CC(=O)[C@]2(O)[C@@]3(C)[C@@H](O)CCC(C)(C)[C@@H]3[C@H](O)[C@H](OC(C)=O)[C@@]2(C)O1	10400
O=C(O)CCCCC1CCSS1 (stereo not drawn)	6020
Nc1c2c(nc3c1CCC3)CCCC2	9920
CC(=O)OCC1=C(C(=O)O)N2C(=O)[C@@H](NC(=O)CSc3ccncc3)[C@H]2SC1	12700
